# From PubChem BioAssay
# PriA SSB inh – K. pneumoniae PriA-SSBct interaction inhibition. AlphaScreen SSBct-PriA binding, biotinylated peptide. actives 0.6% (n = 430,000). inhibition, % at 33 µM; in the data active = inhibition mostly above about 37%, no sharp cut-off; inactive = mostly below about 20%;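 note: plate controls were negative control peptide for no effect and reference peptide for full effect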
# Vc quorum ag – induces V. cholerae light production without autoinducers; actives 0.16% (n = 350,000); activation, % at 18.7 µM; V. cholerae BH1578 lux reporter, luminescence, 6 h; AID 588436; in the data active = activation mostly above about 9.7%, no sharp cut-off; inconclusive = no clear call, values can overlap the other calls; inactive = mostly below about 3.7%
# FadD28 binding – blocks FadD28 binding to the bisubstrate probe; actives 0.22% (n = 360,000); fluorescence polarization; inhibition, % at 12.5 µM; in the data active = inhibition above about 8.5%, passing the limit was not always enough; inconclusive = no clear call, values can overlap the other calls
# PrPC TRFRET – reduces human prion protein on the cell surface | actives 0.43% (n = 370,000) | cell surface PrPC, TR-FRET read-out | inhibition, % at 13.8 µM | P04156; in the data active = inhibition above about 24%; note: 0% = median of the test wells and 100% = reference compound wells
# PrP 5UTR inh – inhibition of PrP 5' UTR reporter expression | cell-based PrP 5' UTR mRNA reporter, plate reader | inhibition, % (concentration not given with the values) | actives 0.35% (n = 340,000) | AID 488862; in the data active = inhibition above about 52%; note: 0 = median of the neutral control wells
# Active calls of the source: *; i = inactive; ? = inconclusive; . = no result given; ! = a repeat was not active. An excerpt weighted towards active compounds, which were near 1.4% of everything screened.
SMILES,PriA SSB inh,Vc quorum ag,FadD28 binding,PrPC TRFRET,PrP 5UTR inh
Cc1sc2ncnc(SCC(=O)N3CCCCC3)c2c1C,-12.2,-8.8,-5.2,6.6,-19.4
COc1ccccc1-n1cc(-c2ccccc2)[nH]c1=S,-4.3,i,-4.0,-2.6,-22.6
O=C(O)CCCN1C(=O)/C(=C\C(Cl)=C\c2ccccc2)SC1=S,28.9,i,9.3*,-5.0,1.7
CC(=NNC(=O)c1ccc(C(C)(C)C)cc1)c1ccccn1,34.6,.,.,.,.
Cc1ccn(-c2ccc(Nc3ccc(NC(=O)c4c(F)cccc4Cl)cc3)nn2)n1,39.0*,.,.,.,.
O=C(Nc1ccc(-c2ccc3nnc(-c4ccccn4)n3n2)cc1)c1ccccc1Cl,82.0*,.,.,.,.
COC(C(=O)NN=C(C)c1ccc(O)cc1)c1ccccc1 (stereo unspecified),-6.2,.,.,.,.
CC(=O)N[C@@H](Cc1c[nH]c2ccccc12)C(=O)OCC(=O)Nc1ccc2c(c1)OCO2,0.5,i,-1.3,0.8,-7.9
O=C1OC(Nc2cc(Br)cc3cccnc23)c2ccccc21 (stereo unspecified),74.0*,-0.5,0.6,-19.8,-27.8
O=c1ccnc(SCc2ccc(O)c3ncccc23)[nH]1,106.0*,.,.,.,.
COc1ccc(NCc2ccc(OC)c(Cn3ccnc3)c2)c(OC)c1,72.7*,i,.,10.1,-8.8
O=C(CCCc1cccs1)NCCc1c[nH]c2ccccc12,46.5*,-0.2,0.6,-3.0,-12.4
Cc1nn(C2CCS(=O)(=O)C2)c2nc(-c3cccs3)cc(C(=O)N3CCCC3)c12 (stereo unspecified),-1.0,.,.,.,.
O=C(O)c1ccc(Nc2nc(-c3cc4ccccc4oc3=O)cs2)cc1O,-32.9,0.2,30.2*,-4.7,-15.4
O=C(O)CC(C(=O)O)N1C(=O)/C(=C/c2ccc(-c3nc4ccccc4s3)o2)SC1=S (stereo unspecified),9.9,-2.6,29.2*,-16.0,-19.3
O=C(Nc1ccc(N2CCCC2)c(Cl)c1)c1ccc([N+](=O)[O-])o1,44.6*,-0.3,0.8,20.1,-43.2
CCN(c1cccc(C)c1)C(C(=O)Nc1ccc(OC)cc1)c1cc2c(cc1[N+](=O)[O-])OCO2 (stereo unspecified),40.1*,-0.3,-3.6,5.6,-14.9
CC(OC(=O)CCC1CCCC1)C(=O)Nc1ccccc1[N+](=O)[O-] (stereo unspecified),42.7*,i,-3.2,-2.5,-1.6
Cc1cc(C(N)=O)c2ccccc2n1,-14.3,i,-2.4,-5.2,-30.3
CCCCn1c(NC(=O)c2ccccc2)c(C#N)c2nc3ccccc3nc21,56.2*,4.0,-1.6,-6.5,-25.9
COc1ccnc(CSC(N)=Nc2ccc(F)cc2)c1,45.7*,0.3,-1.4,-8.1,-15.5
N#CC(c1ccccc1)c1ccc2c(C(F)(F)F)cc(C(F)(F)F)nc2n1 (stereo unspecified),77.3*,6.6,-1.3,-1.1,-17.3
CC(=O)N1CCN(c2ccc(NCc3ccc4c(c3)OCO4)cc2)CC1,28.3,-0.3,0.3,-10.7,2.4
CCOc1cc(-c2ccc(N)c(OCC)c2)ccc1N,69.9*,i,-2.5,0.4,-9.0
COc1cc(-c2noc(C)c2C#Cc2ccc(N)cc2)cc(OC)c1OC,-0.8,i,-2.9,12.2,65.0*
SMILES,PriA SSB inh,Vc quorum ag,FadD28 binding,PrPC TRFRET,PrP 5UTR inh
O=C(NCc1ccc2c(c1)OCO2)NC[C@H]1Cc2ccccc2CO1,-11.0,.,.,.,.
O=C(NCc1ccccc1Cl)c1c[nH]c(=O)n(Cc2ccccc2F)c1=O,-5.0,.,.,.,.
O=[N+]([O-])c1cc2cccnc2c2ncccc12,48.4*,-0.4,-1.3,-6.7,.
Cc1ccc(C)n1-c1sccc1C(=O)O,-8.8,i,21.2*,.,-4.9
Cc1cc(C(=O)Nc2nc(C(=O)N3CCn4c3nc3ccccc34)co2)no1,-4.0,.,.,.,.
CC(=O)c1ccc2c(c1)C1C=CCC1C(C(=O)O)N2 (stereo unspecified),16.3,-0.2,39.5*,1.4,-9.8
O=[N+]([O-])c1cccc(S(=O)(=O)NCCCn2ccnc2)c1,52.9*,i,1.1,-12.2,-30.4
CCCN1CCCc2cc(CCNC(=O)c3cccc(C)c3)ccc21,59.0*,.,.,.,.
O=C(NCCn1ncc2c(N3CCN(Cc4ccccc4)CC3)ncnc21)c1cccs1,-6.0,.,.,.,.
c1ccc(-c2nnc3sc(-c4ccco4)nn23)nc1,24.5,.,.,.,.
O=C(Cc1csc2nc(-c3ccc(F)cc3)cn12)NCc1ccccn1,-16.0,.,.,.,.
O=[N+]([O-])c1ccc(Cl)c(C=Nn2c(-c3ccncc3)n[nH]c2=S)c1,-0.4,.,.,.,.
COc1cc2nc(N(CCN(C)C)C(=O)c3cccc(N4C(=O)CCC4=O)c3)sc2cc1OC,-3.0,.,.,.,.
Cc1ccc(S(=O)(=O)Nc2ccc3nc(-c4cccn4C)[nH]c3c2)cc1,87.5*,i,-1.3,4.0,-21.6
O=c1cc[nH]c2c1ccc1c(=O)cc[nH]c12,2.6,0.4,-1.6,9.8,-13.5
Cc1cc(NS(=O)(=O)c2cc3c4c(c2)CCN4C(=O)CC3)ccc1Br,-8.0,.,.,.,.
Cc1ccccc1-c1nc(C#N)c(N2CCN(C)CC2)o1,26.7,.,.,.,.
COc1ccc(-n2ccnc2SCC(=O)Nc2cccc3ccccc23)cc1,58.0*,.,.,.,.
Cn1c(C(=O)O)cnc1Sc1ncc(C(F)(F)F)cc1Cl,-8.6,1.6,1.5,-6.1,-14.5
O=[N+]([O-])c1ccc(N2CCCC2)cc1N1CCCC1,46.5*,5.9,-0.3,-20.3,0.9
CCc1ccccc1NC(=O)NCCn1nc(-c2cccnc2)ccc1=O,-6.0,.,.,.,.
COc1ccc(OC)c2sc(N(CCCN3CCOCC3)C(=O)c3ccccc3SC)nc12,28.0*,.,.,.,.
COc1ccc(C)c2sc(NC(=O)c3c(F)cccc3F)nc12,-5.0,.,.,.,.
O=C(Nc1ccc(-c2ccc3nnc(-c4ccccn4)n3n2)cc1)C1CCCC1,-10.0,.,.,.,.
Cc1ccsc1C=NNc1cccc(C(=O)O)c1,-7.0,.,.,.,.
SMILES,PriA SSB inh,Vc quorum ag,FadD28 binding,PrPC TRFRET,PrP 5UTR inh
O=C(Cn1c(=O)n(Cc2ccccn2)c(=O)c2ncccc21)NCc1ccco1,-21.0,.,.,.,.
Cc1cc(C)cc(C(=O)N2CCC3(CC2)NCCc2[nH]cnc23)c1,93.7*,-0.2,-2.9,2.1,-10.3
NCC(O)COc1ccc2c(c1)OCO2 (stereo unspecified),46.0*!,3.0,0.6,-2.6,3.0
COc1cc(OC)nc(Nc2nc(C(N)c3ccccc3)cs2)n1 (stereo unspecified),.,-0.4,-8.2,6.4,.
CC(C)Oc1ccc(C(=O)NC[C@@H](c2cccs2)N(C)C)cc1,-20.0,.,.,.,.
CCOC(=O)C1Oc2ccccc2C(c2ccc(C)cc2)=C1C(=O)OC (stereo unspecified),-25.9,1.5,-2.5,5.6,-13.0
O=C(/C=C/c1ccc2c(c1)OCO2)NCCSc1ncc(-c2ccc(Cl)cc2)[nH]1,38.0*,.,.,.,.
O=C(Nc1ccc(NC(=O)c2ccco2)nc1)c1ccco1,-0.6,-0.1,-3.7,6.2,-38.2
Cc1ccc2[nH]c3c(=O)n(N)c(C)nc3c2c1,-4.6,-0.4,-1.9,6.8,-40.1
CCOC(=O)[C@]12Cc3ccccc3[C@H]1N(C(C)C)C(=O)c1ccccc12,.,.,.,1.5,.
O=C(NCC1(c2cccs2)CCOCC1)c1ccc(-c2ccccc2)cc1,-4.0,.,.,.,.
